Laboratory results from PubChem BioAssay (NCI).
About 79,000 compounds went through this panel and 15% of them were active in at least one assay; those are over-represented in the sample as a whole. Unmarked numbers belong to inactive results. Calls of active or inactive are those of the source. Rule as the data show it: active = growth inhibition above about 70%; inactive = the rest.

Tests used:
[1] = NCI Yeast Anticancer Drug Screen. Data for the rad50 strain (AID 155);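 also: 0% = growth of vehicle-only cultures of the same strain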; conditions: S. cerevisiae rad50 strain growth inhibition; at 50.0 µM; active compounds read high
Outline: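 DNA repair mutant yeast, compound exposure, growth read-out; inhibition is taken relative to vehicle.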

[2] = NCI Yeast Anticancer Drug Screen. Data for the mec2-1 strain (AID 157); conditions: S. cerevisiae mec2-1 strain, at 50.0 µM, active compounds read high
Outline: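 Vehicle-treated cultures served as reference for growth inhibition of compound-exposed mec2-1 yeast.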

[3] = NCI Yeast Anticancer Drug Screen. Data for the sgs1 mgt1 strain (AID 161);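 also: 0% = growth of cultures given vehicle only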; conditions: S. cerevisiae sgs1 mgt1 strain, at 50.0 µM, active compounds read high
Outline: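 Test agents were incubated with a DNA-repair-mutant yeast strain. Growth was then read and compared against vehicle-treated controls.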

[4] = NCI Yeast Anticancer Drug Screen. Data for the cln2 rad14 strain (AID 165);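 also: 0% = growth equal to vehicle treated cultures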; conditions: S. cerevisiae cln2 rad14 strain, at 50.0 µM, active compounds read high
Outline: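 Each compound was tested on cln2 rad14 yeast. Inhibition of growth was calculated against vehicle-exposed controls.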

[5] = NCI Yeast Anticancer Drug Screen. Data for the bub3 strain (AID 167); conditions: S. cerevisiae bub3 mutant strain, at 50.0 µM, active compounds read high
Outline: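 In this screen, a yeast mutant lacking normal mitotic checkpoint function is challenged with compound. Relative growth versus vehicle gives the inhibition value.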

[6] = NCI Yeast Anticancer Drug Screen. Data for the mlh1 rad18 strain (AID 175); conditions: S. cerevisiae mlh1 rad18 strain growth inhibition; at 50.0 µM; active compounds read high
Outline: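 Vehicle-treated cultures served as the reference for growth inhibition in a yeast strain carrying DNA damage repair alterations exposed to each compound.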

Compound	growth inhibition [1]	growth inhibition [2]	growth inhibition [3]	growth inhibition [4]	growth inhibition [5]	growth inhibition [6]
CNc1nc(N)nc(N)c1N1CCN(c2ccc(C(=O)O)cc2)CC1	13.3%	-0.8%	19.8%	9.95%	17.2%	16.6%
C=C(C)C(O)C(O)c1c(OC)ccc2ccc(=O)oc12 (stereo not given)	-3.65%	-4.25%	-50.7%	14.1%	-5.55%	-4.4%
CS(=O)(=O)N(CCC#N)c1ccc(/C=N/NC(=O)CC(=O)Nc2cccc(Cl)c2)cc1	-6.75%	18.1%	10.7%	19.6%	-6.15%	8.65%
CCCCOc1ccc(N)cn1	-5.05%	-4.85%	6.15%	-16.4%	32.7%	-5.45%
Cc1cc2c(cc1C)[n+](=O)c(C(=O)/C=C/c1ccc3c(c1)OCO3)c(C)n2[O-]	5.85%	13.4%	10.1%	28.8%	1.35%	0.15%
CCOC(=O)c1c2ccc(/C=C/c3ccccn3)ccc-2c(C(=O)OCC)c1N	15.2%	-4.75%	-1%	13%	0.9%	-3.1%
CC(=O)NC1(C)CC[C@H]2CC1C(C)=NC2(C)C (stereo not given in full)	-13.2%	-3.95%	-6.9%	2.85%	-8.15%	-14.3%
CC(=O)O/C(=C\C(=O)[C@H]1CC[C@H]2[C@@H]3CC[C@@H]4C[C@H](OC(C)=O)CC[C@]4(C)[C@H]3C(=O)C[C@]12C)C(F)(F)F	-16.1%	23.6%	5.25%	18.8%	8.85%	-13.6%
CCCCCCCCOCC1S(=O)(=O)OCCOS1(=O)=O	-48.2%	-17.6%	-50.7%	-53.8%	-24.4%	-2.3%
O=CN1CCN(C=S)CC1	-14%	-10.2%	-9.9%	3.75%	2.6%	-15.4%
C=C1C(=O)[C@@]23CC[C@@H]4[C@@]5(C)CCC[C@@]4(OC5=O)C2(C)CC[C@]1(OC)C3 (stereo not given in full)	87.2% (active)	92.5% (active)	88.3% (active)	88.5% (active)	88.4% (active)	90.7% (active)
O=C(O)CNc1cc(-c2ccccc2)nc(NCC(=O)O)n1	-53.7%	-12.3%	4.45%	17.8%	-29.1%	25.4%
Nc1ccc(CCCCc2nc(N)nc(N)c2-c2ccc(Cl)c(Cl)c2)cc1	36.5%	77% (active)	88.8% (active)	9.1%	14.9%	60.5%
Cc1n(C)nn[n+]1C	2.65%	-8.35%	-2.65%	-24.1%	7.9%	-16.5%
O=C(N/N=C(\C1=Nc2ccc(Cl)cc2NC1O)C(O)/C=C/c1ccccc1)c1ccncc1 (stereo not given)	17.6%	3.95%	-8.8%	-20.7%	-4%	7.7%
CC(C)(C)OC(=O)NC(Cc1ccccc1)C(=O)N[C@H]1c2ccsc2/C(=N/O)[C@H]1O (stereo not given in full)	-9.2%	-6.95%	3.8%	9.15%	-4.85%	29.9%
Oc1ccc2ccccc2c1-c1c(OC(c2ccccc2)c2ccccc2)ccc2ccccc12	5.9%	-19.2%	0.2%	-29.4%	-4.65%	-13.1%
C/[N+]([O-])=C/c1ncc([N+](=O)[O-])n1CCO	4.05%	5.9%	7.95%	25.1%	-3.5%	25.6%
CC(=O)C1(c2ccccc2)C(C)(C)C(C)(C)C(=O)C(C)(C)C1(C)C	19.4%	7.55%	15.4%	16.9%	12.9%	21.6%
CSC#CC(Sc1c(Cl)c(Cl)c(Cl)c(Cl)c1Cl)=C(Sc1c(Cl)c(Cl)c(Cl)c(Cl)c1Cl)Sc1c(Cl)c(Cl)c(Cl)c(Cl)c1Cl	2.55%	-0.8%	-1.7%	-3.6%	-0.6%	-15.5%

Compound	growth inhibition [1]	growth inhibition [2]	growth inhibition [3]	growth inhibition [4]	growth inhibition [5]	growth inhibition [6]
O=C(O)c1cccc(Cl)c1-c1c(Cl)cccc1C(=O)O	4.65%	-0.95%	17.8%	11.8%	17.3%	-8.45%
CN(C)C1CCC(C=C(C2CCC(CC(=O)O)CC2)C2CCC(CC(=O)O)CC2)CC1 (stereo not given)	-2.95%	-21.5%	9.6%	13.6%	1.05%	6.3%
Cc1c(C#N)c2n(c1C)CC(=O)N2	7.85%	0.45%	2.8%	-0.85%	-20.4%	-33.9%
CS(=O)(=O)OCCOc1ccccc1	1.15%	-0.45%	0.95%	-32%	9.15%	8.05%
C(=C\c1ccc(OCc2ccccc2)cc1)/c1ccc(OCc2ccccc2)cc1	-5.5%	-13.7%	-13.6%	-7.6%	-24.6%	-26%
CCCCCCNC(CC(N)=O)C(=O)O (stereo not given)	-13.2%	3.85%	11.3%	2.45%	-12.8%	-26.2%
CN(c1ccc(Cl)cc1)S(=O)(=O)c1ccc([N+](=O)[O-])cc1	-13.2%	-23.5%	23.4%	32.4%	38%	-5.9%
CC(=O)NC(C)Cc1ccc(C(=O)O)cc1 (stereo not given)	13.9%	-6.25%	-8.5%	-36.4%	-4.5%	12.6%
O=c1[nH]nc(S(=O)(=O)c2ccccc2)c(=O)[nH]1	13.2%	-6.45%	-1.7%	-10.6%	9.3%	-3.2%
CCN(CC)c1nc(N(CC)CC)nc(N(CC)CC)n1	-1%	14.8%	2.75%	-30.6%	13.8%	0.2%
FC(F)(F)C1=NCCN1	-0.5%	-11.1%	-2.85%	11.4%	-2.45%	-10.3%
C=C1C(=O)OC2C[C@@]3(C)CCCC(=C)C3CC12 (stereo not given in full)	21.4%	21.1%	32.1%	28.6%	20.6%	13%
COc1cc(C(=O)NN(C)C)cc(OC)c1OC	13.5%	0.65%	-9.95%	10.8%	-7.95%	-18.5%
O=C(Nc1ccc(Cl)c(Cl)c1)C(=O)C(C(=O)c1ccccc1-c1ccccc1)C1OC(=O)c2ccccc21 (stereo not given)	20.2%	-0.45%	5.85%	-50.5%	4.85%	-8.9%
O/N=C/c1cccc[n+]1Cc1ccccc1	-4%	6.3%	0.95%	-23.9%	4.85%	1.25%
c1ccc2c(CN3CCCCC3)cccc2c1	-6.1%	-19.1%	-4.05%	5.5%	-15.2%	-13.9%
c1ccc(-c2nc3ccccc3n2CCc2ccncc2)nc1	11%	10.4%	14%	-14%	3.2%	20.9%
O=C1c2cc([N+](=O)[O-])sc2C(=O)c2c([N+](=O)[O-])csc21	91% (active)	93% (active)	92.5% (active)	91.4% (active)	92.1% (active)	91.3% (active)
CCCCCCCCCCCCOP(=O)(O)OP(=O)(O)OCC1OC(n2cc(C)c(=O)[nH]c2=O)CC1O (stereo not given)	35.4%	13.9%	47%	14.7%	14.4%	7.55%
CCCCCC(CN(C)C)C(=O)CC(SCC)c1ccccc1 (stereo not given)	27.7%	20.4%	8.85%	1.05%	18.6%	16.8%
